# ChEMBL document CHEMBL2218924, “A broad activity screen in support of a chemogenomic map for kinase signalling research and drug discovery” (Biochem J, 2013)
# Tests used:
# [1] = target: Ephrin type-A receptor 4 (Homo sapiens) (UniProt P54764); details: at 10 µM
# [2] = target: Ephrin type-A receptor 5 (Homo sapiens) (UniProt P54756); details: at 1 µM
# [3] = target: Ephrin type-A receptor 5 (Homo sapiens) (UniProt P54756); details: at 10 µM
# [4] = target: T1, Ephrin type-A receptor 8 (Homo sapiens) (UniProt P29322); details: at 10 µM
# T1 sequence (whole entry): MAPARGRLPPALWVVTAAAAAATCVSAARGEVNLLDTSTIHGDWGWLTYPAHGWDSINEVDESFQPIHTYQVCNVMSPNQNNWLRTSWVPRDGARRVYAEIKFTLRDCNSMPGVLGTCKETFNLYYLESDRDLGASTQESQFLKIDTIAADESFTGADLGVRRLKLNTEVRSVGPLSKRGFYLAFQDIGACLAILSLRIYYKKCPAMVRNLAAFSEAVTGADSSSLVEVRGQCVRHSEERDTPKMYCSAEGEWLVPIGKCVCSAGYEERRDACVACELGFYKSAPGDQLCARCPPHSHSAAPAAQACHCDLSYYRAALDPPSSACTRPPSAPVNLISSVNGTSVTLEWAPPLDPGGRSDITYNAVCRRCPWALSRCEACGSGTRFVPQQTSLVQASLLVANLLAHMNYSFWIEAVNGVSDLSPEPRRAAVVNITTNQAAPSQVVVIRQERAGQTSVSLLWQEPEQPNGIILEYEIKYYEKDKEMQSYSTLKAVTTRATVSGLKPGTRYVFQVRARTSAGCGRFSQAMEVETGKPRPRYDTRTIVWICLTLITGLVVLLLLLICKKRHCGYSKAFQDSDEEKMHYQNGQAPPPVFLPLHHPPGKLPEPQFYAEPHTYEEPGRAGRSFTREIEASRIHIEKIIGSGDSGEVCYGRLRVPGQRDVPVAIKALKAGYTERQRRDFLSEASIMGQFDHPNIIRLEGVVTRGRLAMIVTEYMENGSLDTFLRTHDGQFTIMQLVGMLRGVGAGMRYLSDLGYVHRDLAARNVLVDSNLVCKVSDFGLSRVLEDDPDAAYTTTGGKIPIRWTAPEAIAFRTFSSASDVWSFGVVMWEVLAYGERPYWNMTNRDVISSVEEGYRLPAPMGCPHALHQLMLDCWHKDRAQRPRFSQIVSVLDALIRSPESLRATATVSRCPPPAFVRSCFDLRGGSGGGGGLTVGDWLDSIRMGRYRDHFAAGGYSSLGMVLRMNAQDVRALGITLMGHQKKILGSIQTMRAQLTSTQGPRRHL
# [5] = target: T2, Ephrin type-B receptor 4 (Homo sapiens) (UniProt P54760); details: at 1 µM
# T2 sequence (whole entry): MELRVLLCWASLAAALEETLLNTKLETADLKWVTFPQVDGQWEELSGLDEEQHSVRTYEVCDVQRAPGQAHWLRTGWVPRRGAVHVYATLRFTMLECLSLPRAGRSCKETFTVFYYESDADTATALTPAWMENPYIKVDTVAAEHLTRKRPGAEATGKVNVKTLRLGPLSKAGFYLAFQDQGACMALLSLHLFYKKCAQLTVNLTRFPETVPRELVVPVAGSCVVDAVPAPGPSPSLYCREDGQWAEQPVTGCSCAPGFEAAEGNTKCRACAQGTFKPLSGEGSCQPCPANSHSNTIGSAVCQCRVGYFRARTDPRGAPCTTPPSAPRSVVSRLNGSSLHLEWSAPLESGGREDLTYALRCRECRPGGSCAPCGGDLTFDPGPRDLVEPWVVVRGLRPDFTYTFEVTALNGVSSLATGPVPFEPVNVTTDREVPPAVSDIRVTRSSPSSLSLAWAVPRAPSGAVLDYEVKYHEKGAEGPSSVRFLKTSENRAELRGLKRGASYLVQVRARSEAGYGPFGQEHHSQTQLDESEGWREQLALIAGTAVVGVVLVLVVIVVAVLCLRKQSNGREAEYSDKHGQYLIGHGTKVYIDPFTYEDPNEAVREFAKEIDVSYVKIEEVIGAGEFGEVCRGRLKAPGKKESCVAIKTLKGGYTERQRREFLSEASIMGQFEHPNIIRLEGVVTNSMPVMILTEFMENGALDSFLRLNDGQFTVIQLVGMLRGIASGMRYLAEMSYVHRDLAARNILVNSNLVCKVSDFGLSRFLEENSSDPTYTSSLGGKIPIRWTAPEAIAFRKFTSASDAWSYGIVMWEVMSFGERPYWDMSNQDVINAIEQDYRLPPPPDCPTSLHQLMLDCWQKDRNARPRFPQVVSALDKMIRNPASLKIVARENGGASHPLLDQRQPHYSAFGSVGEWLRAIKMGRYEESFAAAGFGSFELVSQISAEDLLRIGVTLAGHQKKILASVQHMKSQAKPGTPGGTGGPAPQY
# [6] = target: T2, Ephrin type-B receptor 4 (Homo sapiens); details: at 10 µM
# [7] = target: Receptor tyrosine-protein kinase erbB-4 (Homo sapiens) (UniProt Q15303); details: at 10 µM
# Receptor tyrosine-protein kinase erbB-4 (Homo sapiens), sequence (Q15303 whole entry): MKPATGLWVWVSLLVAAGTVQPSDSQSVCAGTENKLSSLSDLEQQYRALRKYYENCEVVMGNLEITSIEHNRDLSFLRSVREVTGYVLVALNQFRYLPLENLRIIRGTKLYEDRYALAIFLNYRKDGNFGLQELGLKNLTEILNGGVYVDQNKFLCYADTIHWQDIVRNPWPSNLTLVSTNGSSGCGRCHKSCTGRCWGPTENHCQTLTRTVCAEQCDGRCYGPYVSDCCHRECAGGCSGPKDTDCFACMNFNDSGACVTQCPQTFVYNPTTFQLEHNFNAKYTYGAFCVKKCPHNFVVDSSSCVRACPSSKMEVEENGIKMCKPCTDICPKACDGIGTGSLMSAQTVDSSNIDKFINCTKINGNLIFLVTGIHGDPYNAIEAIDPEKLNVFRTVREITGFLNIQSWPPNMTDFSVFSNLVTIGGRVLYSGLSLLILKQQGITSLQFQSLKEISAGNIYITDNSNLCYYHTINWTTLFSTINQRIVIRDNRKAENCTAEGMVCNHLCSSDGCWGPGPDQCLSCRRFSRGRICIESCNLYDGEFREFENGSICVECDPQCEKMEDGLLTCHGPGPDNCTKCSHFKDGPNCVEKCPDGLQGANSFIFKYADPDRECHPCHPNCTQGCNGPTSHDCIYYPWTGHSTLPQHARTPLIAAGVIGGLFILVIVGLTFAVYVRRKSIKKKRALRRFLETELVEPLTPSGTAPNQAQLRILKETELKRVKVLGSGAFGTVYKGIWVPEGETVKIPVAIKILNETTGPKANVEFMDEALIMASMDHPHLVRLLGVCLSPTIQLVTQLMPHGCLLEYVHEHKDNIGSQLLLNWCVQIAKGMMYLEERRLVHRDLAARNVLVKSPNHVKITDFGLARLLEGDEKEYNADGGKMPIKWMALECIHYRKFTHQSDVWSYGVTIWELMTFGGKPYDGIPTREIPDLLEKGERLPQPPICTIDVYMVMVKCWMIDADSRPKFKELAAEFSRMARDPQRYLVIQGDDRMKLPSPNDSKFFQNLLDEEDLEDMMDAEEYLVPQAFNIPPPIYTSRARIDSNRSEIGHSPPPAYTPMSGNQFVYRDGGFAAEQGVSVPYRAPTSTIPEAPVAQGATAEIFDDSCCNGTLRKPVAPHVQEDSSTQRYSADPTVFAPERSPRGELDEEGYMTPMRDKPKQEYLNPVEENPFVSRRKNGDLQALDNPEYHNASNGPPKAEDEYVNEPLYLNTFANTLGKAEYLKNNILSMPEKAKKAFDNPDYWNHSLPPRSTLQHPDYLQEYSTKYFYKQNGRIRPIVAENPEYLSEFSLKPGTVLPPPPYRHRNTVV
# [8] = target: T3, Ephrin type-B receptor 2 (Homo sapiens) (UniProt P29323); details: at 10 µM
# T3 sequence (whole entry): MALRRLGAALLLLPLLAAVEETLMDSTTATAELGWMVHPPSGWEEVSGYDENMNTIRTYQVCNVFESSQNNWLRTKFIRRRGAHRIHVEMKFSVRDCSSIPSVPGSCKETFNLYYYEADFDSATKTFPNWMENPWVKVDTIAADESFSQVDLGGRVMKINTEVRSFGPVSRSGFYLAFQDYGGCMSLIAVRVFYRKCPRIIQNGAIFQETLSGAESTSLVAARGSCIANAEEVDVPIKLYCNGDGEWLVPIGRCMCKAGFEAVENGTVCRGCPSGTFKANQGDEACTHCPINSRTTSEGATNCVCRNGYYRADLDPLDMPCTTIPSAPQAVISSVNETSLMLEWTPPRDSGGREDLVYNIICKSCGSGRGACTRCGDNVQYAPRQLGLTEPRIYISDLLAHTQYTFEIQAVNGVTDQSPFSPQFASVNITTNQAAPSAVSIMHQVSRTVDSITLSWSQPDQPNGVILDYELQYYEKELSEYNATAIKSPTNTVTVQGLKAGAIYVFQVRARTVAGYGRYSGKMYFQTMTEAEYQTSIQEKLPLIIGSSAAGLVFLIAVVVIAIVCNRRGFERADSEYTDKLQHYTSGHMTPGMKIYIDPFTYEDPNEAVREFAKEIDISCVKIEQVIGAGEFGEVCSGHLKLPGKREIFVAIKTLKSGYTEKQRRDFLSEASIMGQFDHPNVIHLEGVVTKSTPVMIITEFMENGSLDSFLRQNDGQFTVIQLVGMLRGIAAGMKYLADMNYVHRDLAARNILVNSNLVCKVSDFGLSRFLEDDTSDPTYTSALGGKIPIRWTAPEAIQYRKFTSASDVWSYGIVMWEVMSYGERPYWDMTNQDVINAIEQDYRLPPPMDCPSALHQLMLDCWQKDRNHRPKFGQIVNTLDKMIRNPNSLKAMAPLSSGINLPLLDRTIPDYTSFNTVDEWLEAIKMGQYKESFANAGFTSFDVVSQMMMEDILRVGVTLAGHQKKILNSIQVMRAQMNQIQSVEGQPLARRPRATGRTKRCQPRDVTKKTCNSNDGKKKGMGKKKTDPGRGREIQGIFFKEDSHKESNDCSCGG
# [9] = target: T4, Ephrin type-B receptor 3 (Homo sapiens) (UniProt P54753); details: at 1 µM
# T4 sequence (whole entry): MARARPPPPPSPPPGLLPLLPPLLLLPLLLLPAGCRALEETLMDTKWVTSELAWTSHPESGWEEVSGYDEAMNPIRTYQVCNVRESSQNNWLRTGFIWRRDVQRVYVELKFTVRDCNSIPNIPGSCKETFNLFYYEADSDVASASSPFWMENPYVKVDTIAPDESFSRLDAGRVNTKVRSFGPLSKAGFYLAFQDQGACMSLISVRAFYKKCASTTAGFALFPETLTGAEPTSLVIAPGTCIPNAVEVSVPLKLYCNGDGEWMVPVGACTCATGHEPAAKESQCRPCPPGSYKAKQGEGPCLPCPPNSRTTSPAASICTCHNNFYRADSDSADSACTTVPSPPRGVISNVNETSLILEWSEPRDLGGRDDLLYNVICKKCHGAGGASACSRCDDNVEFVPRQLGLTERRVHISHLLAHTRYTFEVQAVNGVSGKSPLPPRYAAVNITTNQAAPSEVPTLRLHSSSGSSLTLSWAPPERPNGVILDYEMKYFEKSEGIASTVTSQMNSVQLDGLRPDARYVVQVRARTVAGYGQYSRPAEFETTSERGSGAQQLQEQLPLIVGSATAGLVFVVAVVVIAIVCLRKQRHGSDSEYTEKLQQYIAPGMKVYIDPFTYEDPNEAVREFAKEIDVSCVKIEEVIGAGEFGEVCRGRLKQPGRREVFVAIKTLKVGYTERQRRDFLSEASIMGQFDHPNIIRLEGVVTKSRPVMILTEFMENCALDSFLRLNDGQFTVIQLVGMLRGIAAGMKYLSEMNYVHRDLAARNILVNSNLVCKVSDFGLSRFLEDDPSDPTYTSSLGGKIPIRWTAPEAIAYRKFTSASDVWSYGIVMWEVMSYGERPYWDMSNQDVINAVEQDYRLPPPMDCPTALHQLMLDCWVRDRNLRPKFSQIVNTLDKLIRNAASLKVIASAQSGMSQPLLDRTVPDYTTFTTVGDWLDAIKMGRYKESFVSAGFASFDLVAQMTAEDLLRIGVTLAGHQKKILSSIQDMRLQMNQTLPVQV
# [10] = target: Focal adhesion kinase 1 (Homo sapiens) (UniProt Q05397); details: at 1 µM
# Focal adhesion kinase 1 (Homo sapiens), sequence (Q05397 2-1052 limits assumed): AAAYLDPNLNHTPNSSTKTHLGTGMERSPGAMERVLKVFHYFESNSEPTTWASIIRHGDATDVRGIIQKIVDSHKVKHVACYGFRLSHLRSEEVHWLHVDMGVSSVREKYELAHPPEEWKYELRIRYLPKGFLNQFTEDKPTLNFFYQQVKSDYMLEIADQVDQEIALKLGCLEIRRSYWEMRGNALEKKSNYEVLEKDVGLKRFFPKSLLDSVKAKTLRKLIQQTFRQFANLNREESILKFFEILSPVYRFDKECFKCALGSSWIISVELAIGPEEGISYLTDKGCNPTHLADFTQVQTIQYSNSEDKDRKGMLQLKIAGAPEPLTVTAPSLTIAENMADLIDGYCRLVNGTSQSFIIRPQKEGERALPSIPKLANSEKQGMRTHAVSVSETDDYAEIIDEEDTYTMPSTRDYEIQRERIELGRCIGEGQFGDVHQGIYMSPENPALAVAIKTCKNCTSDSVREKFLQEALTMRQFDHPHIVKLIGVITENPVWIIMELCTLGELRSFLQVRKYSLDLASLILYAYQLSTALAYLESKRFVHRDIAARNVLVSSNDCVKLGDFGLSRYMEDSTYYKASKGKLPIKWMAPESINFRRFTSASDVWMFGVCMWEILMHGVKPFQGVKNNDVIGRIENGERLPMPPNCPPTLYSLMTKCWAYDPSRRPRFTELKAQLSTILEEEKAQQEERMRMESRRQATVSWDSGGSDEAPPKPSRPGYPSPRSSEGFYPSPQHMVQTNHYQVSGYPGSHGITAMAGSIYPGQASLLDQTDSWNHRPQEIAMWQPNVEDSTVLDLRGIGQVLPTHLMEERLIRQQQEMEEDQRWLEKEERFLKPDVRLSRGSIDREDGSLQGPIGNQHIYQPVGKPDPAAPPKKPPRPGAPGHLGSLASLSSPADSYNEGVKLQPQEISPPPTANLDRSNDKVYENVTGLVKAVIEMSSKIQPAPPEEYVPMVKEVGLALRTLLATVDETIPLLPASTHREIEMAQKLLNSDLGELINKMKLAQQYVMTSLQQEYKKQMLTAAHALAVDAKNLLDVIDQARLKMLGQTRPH
# [11] = target: Ephrin type-A receptor 7 (Homo sapiens) (UniProt Q15375); details: at 1 µM
# Ephrin type-A receptor 7 (Homo sapiens), sequence (Q15375 28-998 limits assumed): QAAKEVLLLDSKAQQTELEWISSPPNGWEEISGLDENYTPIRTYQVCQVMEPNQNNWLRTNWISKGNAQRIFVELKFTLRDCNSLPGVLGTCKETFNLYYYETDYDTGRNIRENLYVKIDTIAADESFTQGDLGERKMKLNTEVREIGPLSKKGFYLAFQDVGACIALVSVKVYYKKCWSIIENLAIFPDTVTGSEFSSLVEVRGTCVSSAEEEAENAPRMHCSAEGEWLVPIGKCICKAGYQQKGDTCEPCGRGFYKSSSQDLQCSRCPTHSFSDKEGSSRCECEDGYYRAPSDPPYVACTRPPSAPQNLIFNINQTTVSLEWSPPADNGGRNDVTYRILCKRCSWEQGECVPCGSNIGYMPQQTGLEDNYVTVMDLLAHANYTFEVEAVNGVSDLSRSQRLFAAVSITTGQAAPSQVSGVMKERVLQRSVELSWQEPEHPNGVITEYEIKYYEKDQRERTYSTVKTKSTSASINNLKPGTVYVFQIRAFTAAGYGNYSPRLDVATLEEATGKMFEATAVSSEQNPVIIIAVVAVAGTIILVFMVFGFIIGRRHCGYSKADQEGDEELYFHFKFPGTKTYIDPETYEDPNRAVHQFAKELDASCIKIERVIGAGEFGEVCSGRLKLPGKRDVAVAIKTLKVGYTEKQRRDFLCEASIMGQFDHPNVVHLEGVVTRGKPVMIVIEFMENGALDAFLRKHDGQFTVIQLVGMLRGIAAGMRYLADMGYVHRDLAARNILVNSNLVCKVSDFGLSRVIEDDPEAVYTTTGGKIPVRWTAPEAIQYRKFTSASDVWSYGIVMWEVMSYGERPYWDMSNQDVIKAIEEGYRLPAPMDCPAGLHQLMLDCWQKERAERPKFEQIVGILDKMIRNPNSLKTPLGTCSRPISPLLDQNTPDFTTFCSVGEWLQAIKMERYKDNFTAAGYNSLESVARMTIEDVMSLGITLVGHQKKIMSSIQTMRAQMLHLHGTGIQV
# [12] = target: Ephrin type-A receptor 7 (Homo sapiens) (UniProt Q15375); details: at 10 µM
# [13] = target: T5, Ephrin type-B receptor 1 (Homo sapiens) (UniProt P54762); details: at 1 µM
# T5 sequence (whole entry): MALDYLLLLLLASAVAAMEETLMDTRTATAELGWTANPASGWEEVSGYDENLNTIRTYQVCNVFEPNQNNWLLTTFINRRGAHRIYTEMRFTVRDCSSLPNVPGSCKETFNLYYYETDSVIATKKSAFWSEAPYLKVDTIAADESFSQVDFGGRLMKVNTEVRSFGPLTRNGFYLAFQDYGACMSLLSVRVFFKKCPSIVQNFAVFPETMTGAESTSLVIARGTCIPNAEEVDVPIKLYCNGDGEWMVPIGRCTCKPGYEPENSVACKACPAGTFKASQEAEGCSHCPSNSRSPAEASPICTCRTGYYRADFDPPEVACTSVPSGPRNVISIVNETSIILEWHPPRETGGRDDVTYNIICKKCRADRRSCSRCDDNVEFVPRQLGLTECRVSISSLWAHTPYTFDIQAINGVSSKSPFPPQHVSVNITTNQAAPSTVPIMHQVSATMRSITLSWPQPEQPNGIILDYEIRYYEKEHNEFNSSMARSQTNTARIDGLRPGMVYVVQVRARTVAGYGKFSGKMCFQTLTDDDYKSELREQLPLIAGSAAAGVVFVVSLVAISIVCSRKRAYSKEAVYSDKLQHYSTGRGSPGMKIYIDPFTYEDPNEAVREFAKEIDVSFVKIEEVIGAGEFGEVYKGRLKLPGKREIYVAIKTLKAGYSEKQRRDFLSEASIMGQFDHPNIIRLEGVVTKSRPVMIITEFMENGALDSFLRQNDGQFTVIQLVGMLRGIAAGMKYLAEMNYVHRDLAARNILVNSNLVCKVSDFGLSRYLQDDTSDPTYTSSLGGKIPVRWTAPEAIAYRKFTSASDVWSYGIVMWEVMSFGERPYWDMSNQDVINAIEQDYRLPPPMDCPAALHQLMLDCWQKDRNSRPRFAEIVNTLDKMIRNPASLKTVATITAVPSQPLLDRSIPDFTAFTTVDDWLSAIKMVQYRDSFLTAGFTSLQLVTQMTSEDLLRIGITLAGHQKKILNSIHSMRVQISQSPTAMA
# [14] = target: T5, Ephrin type-B receptor 1 (Homo sapiens); details: at 10 µM
# [15] = target: Receptor tyrosine-protein kinase erbB-4 (Homo sapiens) (UniProt Q15303); details: at 1 µM
# Ephrin type-A receptor 5 (Homo sapiens), sequence (P54756 whole entry): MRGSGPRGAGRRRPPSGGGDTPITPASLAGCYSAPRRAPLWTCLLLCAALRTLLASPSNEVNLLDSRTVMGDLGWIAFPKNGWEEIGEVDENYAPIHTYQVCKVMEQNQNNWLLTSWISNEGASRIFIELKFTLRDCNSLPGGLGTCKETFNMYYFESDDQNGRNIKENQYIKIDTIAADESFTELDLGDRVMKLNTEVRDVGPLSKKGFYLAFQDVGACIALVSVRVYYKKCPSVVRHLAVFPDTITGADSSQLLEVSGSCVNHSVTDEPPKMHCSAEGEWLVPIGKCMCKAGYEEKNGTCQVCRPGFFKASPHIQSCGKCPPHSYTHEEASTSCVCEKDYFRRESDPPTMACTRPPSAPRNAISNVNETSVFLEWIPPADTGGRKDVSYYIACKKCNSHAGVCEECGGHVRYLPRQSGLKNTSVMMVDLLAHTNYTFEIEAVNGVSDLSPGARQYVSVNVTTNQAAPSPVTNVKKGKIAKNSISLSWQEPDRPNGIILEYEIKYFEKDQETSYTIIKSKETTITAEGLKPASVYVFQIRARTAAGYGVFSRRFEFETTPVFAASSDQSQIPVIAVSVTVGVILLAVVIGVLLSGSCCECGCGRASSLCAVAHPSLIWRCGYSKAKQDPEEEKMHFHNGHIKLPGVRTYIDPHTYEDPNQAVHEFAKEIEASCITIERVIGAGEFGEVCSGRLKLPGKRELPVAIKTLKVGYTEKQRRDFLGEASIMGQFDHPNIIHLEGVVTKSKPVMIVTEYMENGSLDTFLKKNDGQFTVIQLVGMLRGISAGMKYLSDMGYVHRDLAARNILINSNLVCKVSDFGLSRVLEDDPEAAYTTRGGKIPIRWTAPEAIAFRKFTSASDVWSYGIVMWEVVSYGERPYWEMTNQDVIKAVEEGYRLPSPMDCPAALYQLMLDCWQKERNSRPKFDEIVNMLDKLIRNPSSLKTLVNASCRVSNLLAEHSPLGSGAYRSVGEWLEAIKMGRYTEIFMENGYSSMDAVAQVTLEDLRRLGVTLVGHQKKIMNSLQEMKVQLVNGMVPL
smiles,measurement,setting,value
Nc1nccc(-c2c(-c3ccc(F)cc3)ncn2C2CCNCC2)n1,residual activity,[1],71%
same,residual activity,[2],113%
same,residual activity,[3],72%
same,residual activity,[4],60%
same,residual activity,[5],77%
same,residual activity,[6],18%
same,residual activity,[7],66%
CN([C@@H](Cc1ccc(OS(=O)(=O)c2cccc3cnccc23)cc1)C(=O)N1CCN(c2ccccc2)CC1)S(=O)(=O)c1cccc2cnccc12,residual activity,[8],131%
same,residual activity,[9],116% (inactive)
same,residual activity,[10],119%
O=C1Nc2ccccc2/C1=C\c1c(Cl)[nH]c2ccccc12,residual activity,[2],118%
same,residual activity,[5],117%
same,residual activity,[6],134%
O=C(c1ccccc1)c1ccc(N2CCOCC2)cc1O,residual activity,[2],118%
same,residual activity,[11],79%
same,residual activity,[12],86%
same,residual activity,[13],96%
same,residual activity,[14],95%
same,residual activity,[9],115% (inactive)
same,residual activity,[5],117%
same,residual activity,[6],116%
same,residual activity,[15],95%
same,residual activity,[7],96%
same,residual activity,[10],139%
